# Measurements taken from publication PMC5540273 (PLoS ONE, 2017).
# What was measured:
# Conditions in all cases: concentration: 1 μM, replicates: in singlicate; n = 1
# RIPK4 = tested on: RIPK4
# RIPK5 = tested on: RIPK5
# ROCK1 = tested on: ROCK1
# ROCK2 = tested on: ROCK2
# ROS1 = tested on: ROS1
# [1] = tested on: RPS6KA4(Kin.Dom.1-N-terminal)
# [2] = tested on: RPS6KA4(Kin.Dom.2-C-terminal)
# [3] = tested on: RPS6KA5(Kin.Dom.1-N-terminal)
# [4] = tested on: RPS6KA5(Kin.Dom.2-C-terminal)
# [5] = tested on: T1, RSK1(Kin.Dom.1-N-terminal)
# T1 construct: gene RPS6KA1
# 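Also: KINOMEscan kinase panel screen.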
SMILES,%Inh (RIPK4) [%],%Inh (RIPK5) [%],%Inh (ROCK1) [%],%Inh (ROCK2) [%],%Inh (ROS1) [%],%Inh [1] [%],%Inh [2] [%],%Inh [3] [%],%Inh [4] [%],%Inh [5] [%]
c1ccc(-c2ccnc3[nH]ccc23)cc1 [SB-693578],28,7,90,88,0,0,8,5,26,28
CCCCc1nn2ncccc2c1-c1ccnc(NC2CC2)n1 [GW684374],7,5,0,0,8,0,0,0,11,7
Cc1ccc(NC(=O)Nc2ccc(Cl)c(C(F)(F)F)c2)cc1-c1ccc(C(=O)Nc2ccncc2)cc1 [GSK1398470],0,0,0,0,14,0,0,17,0,2
CNCc1ccc2nc(NC(=O)c3ccc(C(C)(C)C)cc3)cn2c1,14,11,5,13,9,9,9,0,0,0
Nc1cccc(-c2ccc3c(N)n[nH]c3c2)n1 [GSK2192730],41,0,0,0,0,0,0,0,4,24
COc1ccc(CSc2nnc(-c3ccc4c(c3)CCO4)o2)cc1,0,0,0,0,0,0,0,0,1,0
CCc1ccc(-c2ccc3c(c2)-c2n[nH]cc2S(=O)(=O)N3C)cc1,0,0,0,0,0,2,0,0,0,0
CCn1c(-c2c(N)noc2C)nc2cnccc21 [SB-737856],25,0,0,0,0,12,0,6,23,28
Cc1c(Cn2c3ccccc3n3c(=O)cc(N4CCOCC4)nc23)cccc1C(F)(F)F [GSK2306394],3,0,0,4,0,13,0,15,0,0
COc1ccc(CSc2nnc(-c3ccc4ncsc4c3)o2)cc1C(F)(F)F,0,0,11,0,0,0,5,17,10,0
CCn1c(-c2ccccc2)nc2cnccc21 [SB-733416],41,5,9,0,7,0,0,3,0,0
COc1cccc(NC(=O)Nc2ccc(C)c(-c3ccc(C(=O)Nc4ccncc4)cc3)c2)c1 [GSK1398474],23,0,0,0,0,18,0,12,40,16
NS(=O)(=O)c1cccc(N/C=C2\C(=O)Nc3ccc(S(=O)(=O)Cc4c(Cl)cccc4Cl)cc32)c1 [GSK398099],14,0,0,2,0,2,0,0,0,11
O=C1NC(=O)C(c2ccc(Cl)cc2)=C1Nc1ccc(O)cc1 [SB-340867],0,0,0,0,0,0,0,0,0,9
Cc1ccc(NC(=O)Nc2ccccc2)cc1-c1ccc(C(=O)Nc2ccncc2)cc1 [GSK1398471],1,0,0,0,0,3,0,13,0,15
CC(C)c1cc(-c2ccc3c(N)n[nH]c3c2)nc(N)n1 [GSK2250882],4,0,28,20,23,13,3,0,25,14
Cc1ccc(NC(=O)Nc2ccccc2F)cc1-c1ccc(C(=O)Nc2ccncc2)cc1 [GSK1398477],30,6,26,0,3,20,0,34,0,23
COC(=O)c1cccc(NC(=O)NC2CCN(c3ccnc(Nc4ccc(OC)cc4)n3)C2)c1 (stereo not shown) [GSK1379746],13,0,2,44,0,14,0,17,0,3
CN1c2ccc(-c3ccc(C(N)=O)cc3)cc2-c2[nH]ncc2S1(=O)=O,0,0,0,11,0,17,26,0,0,0
O=c1cc(N2CCOCC2)nc2n(Cc3cccc(Cl)c3Cl)c3ccccc3n12 [GSK2299009],16,0,10,0,38,24,0,16,2,31
O=C(Nc1n[nH]c2nc(-c3cccs3)c(Br)cc12)C1CC1 [SB-735297],7,3,0,0,6,0,8,10,4,14
CC(=O)c1cccc(NC(=O)NC2CCN(c3ccnc(Nc4ccc(F)cc4)n3)C2)c1 (stereo not shown) [GSK1379710],15,4,0,22,3,0,0,0,29,21
COc1ccc(Nc2nccc(N3CCC(NC(=O)C(C)c4ccc(Cl)cc4)CC3)n2)cc1 (stereo not shown) [GSK1379812],0,0,15,16,40,19,0,3,42,2

SMILES,%Inh (RIPK4) [%],%Inh (RIPK5) [%],%Inh (ROCK1) [%],%Inh (ROCK2) [%],%Inh (ROS1) [%],%Inh [1] [%],%Inh [2] [%],%Inh [3] [%],%Inh [4] [%],%Inh [5] [%]
Fc1ccc(-c2nn3cccc(F)c3c2-c2ccncc2)cc1 [GW475620],0,50,22,0,0,38,0,33,0,0
Cc1nccc(-c2c(-c3ccc(F)cc3)ncn2CCCN2CCOCC2)n1.Cl [SB-282975],33,13,0,0,23,100,15,5,8,0
Cc1c(Cn2c(C)c(C)n3c(=O)cc(N4CCOCC4)nc23)cccc1C(F)(F)F [GSK2328680],0,67,11,10,19,1,0,16,0,0
COc1ccc(-c2coc3ccc(-c4nnc(C)o4)cc23)cc1,0,0,0,0,0,13,0,4,4,0
Cn1cnc2c(N)ncnc21 [SKF-97623],0,0,38,26,0,0,0,0,0,23
O=C(Nc1n[nH]c2nc(-c3ccco3)c(Br)cc12)C1CCN(Cc2ccccc2)C1.O=C(O)[C@H](O)[C@@H](O)C(=O)O (stereo not shown) [SB-742034],17,29,0,0,5,11,12,0,16,17
CNC(=O)c1ccc(C)c(-n2c(C)cc(OCc3ccc(F)cc3F)c(Br)c2=O)c1,0,0,0,0,15,67,0,0,0,0
O=C(Nc1n[nH]c2nc(-c3cccs3)c(Br)cc12)C1CCCC1 [SB-743341],0,34,0,0,21,4,25,4,7,0
O=C(Nc1n[nH]c2cc(-c3ccsc3)ccc12)C1CC1 [SB-732932],35,8,7,0,0,12,17,0,13,26
COc1ccc(Nc2nccc(N3CCC(NC(=O)C(C)c4ccc(Cl)cc4)C3)n2)cc1 (stereo not shown) [GSK1379735],4,12,11,4,17,5,0,21,0,31
CSc1ccc(-c2nc3n(c2-c2ccncc2)CCC3)cc1 [SKF-105561],13,17,23,0,6,6,10,5,0,0
COc1ccc(Nc2nccc(N3CCC(NC(=O)c4cc5ccccc5s4)C3)n2)cc1 (stereo not shown) [GSK1379738],20,7,8,21,0,15,0,0,0,22
COc1nccc(-c2c(-c3ccc(F)cc3)ncn2CCCN2CCOCC2)n1 [SB-282852],47,6,32,20,0,17,0,0,0,0
CC(=O)c1c(C)c2cnc(Nc3ccn(C)n3)nc2n(C2CCCC2)c1=O,0,0,0,0,4,0,0,0,3,0
Cc1cccc2c(-c3ccncn3)c(-c3ccc(F)cc3)nn12 [GW515532],8,0,3,13,0,0,0,21,0,0
FC(F)(F)c1ccccc1-c1cc(-c2c[nH]nc2-c2ccccn2)ccn1 [GW679396],0,0,9,14,6,18,0,24,0,6
COc1cccc(CNC(=O)NC2CCN(c3ccnc(Nc4ccc(F)cc4)n3)C2)c1 (stereo not shown) [GSK1379723],20,10,0,0,0,0,0,7,36,2
CS(=O)(=O)CCNCc1nc(-c2ccc3ncnc(Nc4ccc5c(cnn5Cc5ccccc5)c4)c3c2)cs1.Cl.Cl [GW569716],3,0,47,33,0,23,0,9,7,8
Nc1nccc(-c2c(-c3ccc(F)cc3)ncn2C2CCN(Cc3ccccc3)CC2)n1 [SB-219980],7,34,34,0,10,0,0,0,0,0
Cc1ccccc1Cn1ccn2c(=O)cc(N3CCOCC3)nc12 [GSK2269905],0,0,0,0,0,23,0,12,0,25
Nc1ncnc2occ(-c3ccc4c(c3)CCN4C(=O)Cc3cc(F)ccc3F)c12 [GSK2645446],0,12,12,11,2,14,0,2,1,0
Fc1ccc(-c2nc3n(c2-c2ccncc2)CCS3)cc1 [GI98581],0,0,11,0,3,35,0,10,0,0
COc1cccc(C2=C(Nc3cc(Cl)c(O)c(Cl)c3)C(=O)NC2=O)c1 [SB-390767],13,7,11,11,0,5,0,6,18,0

SMILES,%Inh (RIPK4) [%],%Inh (RIPK5) [%],%Inh (ROCK1) [%],%Inh (ROCK2) [%],%Inh (ROS1) [%],%Inh [1] [%],%Inh [2] [%],%Inh [3] [%],%Inh [4] [%],%Inh [5] [%]
Cc1ccc(NC(=O)Nc2ccc(Cl)cc2)cc1-c1ccc(C(=O)Nc2ccncc2)cc1 [GSK1398472],28,6,4,0,0,7,0,17,0,27
COC(=O)C(NC(=O)NC1CCN(c2ccnc(Nc3ccc(F)cc3)n2)C1)c1ccccc1 (stereo not shown) [GSK1379712],13,22,31,37,12,0,0,0,22,22
Cl.Cl.Cl.N#Cc1ccc(CCNc2nccc(-c3cccc(CN4CCNCC4)c3)n2)cc1 [GSK2137462],0,19,33,41,6,0,0,19,5,10
Cc1ccccc1-c1cc(-c2c[nH]nc2-c2ccccn2)ccn1 [GW680061],0,0,0,3,0,5,0,4,0,5
O=C1NC(=O)C(c2ccc(Cl)cc2)=C1Nc1cccc(Cl)c1 [SB-317651],46,0,7,0,0,86,0,1,0,12
CC(C)c1ccc(O)cc1Nc1ccnc2ccc(C(F)(F)F)cc12 [GW482059],0,0,86,26,0,11,0,23,0,0
Cc1ccc(NC(=O)c2ccc(Cl)cc2)cc1-c1ccc(C(=O)Nc2ccncc2)cc1 [GSK1398467],9,0,0,17,8,13,0,17,49,10
COC(=O)c1cccc(NC(=O)NC2CCN(c3ccnc(Nc4ccc(F)cc4)n3)C2)c1 (stereo not shown) [GSK1379725],18,0,0,0,0,0,0,0,16,8
CS(=O)(=O)Cc1ccc(Nc2nccc(-c3c(-c4cccc(NC(=O)C5CCCCC5)c4)nn4ncccc34)n2)cc1 [GSK350559],44,39,37,21,21,0,35,0,16,11
COc1ccc(CSc2nnc(-c3ccc4nccn4c3)o2)cc1C(F)(F)F,0,0,14,0,3,11,21,22,1,18
Cc1cnc(N)c(/C=C/c2cncc(C(=O)NCCc3ccc(Cl)cc3Cl)c2)c1.Cl [GSK190937],0,0,71,45,3,4,0,22,0,9
COc1ccc2cc(-c3nc(-c4ccccc4C(C)C)[nH]c3-c3ccncc3)ccc2c1 [SB-660566],25,4,35,0,0,6,0,4,0,42
Cn1cncc1-c1cc2c(Nc3ccc(OCc4ccccc4)cc3)ncnc2cn1 [GW281179],8,0,82,74,13,9,0,11,0,30
CNc1nc(-c2ccc3c(N)n[nH]c3c2)cc(N2C[C@@H](C(=O)NC3CCCCC3)OC[C@H]2C)n1 [GSK2375584],11,1,23,26,19,16,0,25,24,11
Cn1cncc1C(=O)NC1CCN(c2ccnc(Nc3ccc(F)cc3)n2)C1 (stereo not shown) [GSK1379717],33,20,0,19,0,0,0,0,0,16
COc1cc2ncnc(Nc3cccc(Br)c3)c2cc1OC.Cl [GI230329],5,8,37,33,28,8,0,0,2,0
CC[C@@H]1CO[C@H](C(=O)Nc2ccccc2)CN1c1cc(-c2ccc3c(N)n[nH]c3c2)nc(NC)n1 [GSK2376236],0,8,,52,24,10,0,28,23,7
COC(=O)C(Cc1ccccc1)NC(=O)NC1CCN(c2ccnc(Nc3ccc(F)cc3)n2)C1 (stereo not shown) [GSK1379714],0,15,9,20,24,14,0,1,18,6
CC(=O)c1c(C)c2cnc(Nc3ccc(N4CCNCC4)cn3)nc2n(C2CCCC2)c1=O,0,0,0,0,0,15,0,0,0,14
Cc1ccc(-c2nc(Nc3ccncc3)c3ccccc3n2)s1 [GSK189015],20,6,0,0,0,18,0,23,0,0
CS(=O)(=O)CCNCc1nc(-c2ccc3ncnc(Nc4ccc(OCc5ccccc5)c(Cl)c4)c3c2)cs1.Cl [GW582764],1,0,45,38,0,17,0,3,0,25
O=c1cc(N2CCOCC2)nc2n(Cc3ccccc3F)ccn12 [GSK2297428],0,0,0,0,47,5,0,8,0,5
